Screening data (PubChem)
The full list was thinned out, with hits kept by preference.
12-LOX inh: Primary qHTS assay for inhibitors of human arachidonate 12S-lipoxygenase (ALOX12): Round 2. Polyunsaturated fatty acid lipoxygenase ALOX12 (Homo sapiens), P18054. purified 12hLO, xylenol orange hydroperoxide absorbance. Potency, µM (highest dose often 108 µM), inactives show at the top dose activity change, negative = inhibition, actives largely listed as inhibitors. 1.1% of 580,000 active; note: % is set by controls: 0 for no effect and ±100 for the full control effect
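Purified human 12hLO (150 nM final) in 25 mM Hepes, 0.01% Triton X-100, pH 7.0 was preincubated 15 min at room temperature with compound. Then 40 uM arachidonic acid was added, 30 min. Hydroperoxide was read by Fe-XO absorbance ratio 573/405 nm.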
G9a inh: qHTS Assay for Inhibitors of Histone Lysine Methyltransferase G9a; Potency, µM (doses to about 102 µM), inactives show top-dose activity, negative = inhibition, most hits filed as inhibitors; G9a H3K9 monomethylation, AlphaScreen, 2 h; Histone-lysine N-methyltransferase EHMT2 (Homo sapiens), Q96KQ7; 8.8% of 350,000 active; note: % is set by controls: 0 for no effect and ±100 for the full control effect; nearly all actives have a fitted effect of over 75% in size
Target sequence (Q96KQ7 913-1193 limits assumed): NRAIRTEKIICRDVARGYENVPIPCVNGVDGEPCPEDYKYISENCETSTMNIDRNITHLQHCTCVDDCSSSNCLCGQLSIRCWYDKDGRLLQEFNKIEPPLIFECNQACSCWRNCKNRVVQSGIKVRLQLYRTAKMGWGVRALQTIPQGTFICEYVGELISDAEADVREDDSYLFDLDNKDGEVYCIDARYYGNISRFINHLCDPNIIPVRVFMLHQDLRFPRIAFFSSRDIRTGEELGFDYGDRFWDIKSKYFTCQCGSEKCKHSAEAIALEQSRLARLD
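Methyltransferase reactions run at room temperature for 2 h (20 nM enzyme, 500 nM biotin-H3K9 peptide, 20 uM SAM) after a 15 min compound preincubation; product detected by AlphaScreen beads and anti-H3K9me1 antibody.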
Glioma ERSR ind: qHTS for Inducers of the Endoplasmic Reticulum Stress Response (ERSR) in Human Glioma: qHTS; U87-MG GRP78 promoter luciferase reporter, 16 h; 0.02% of 420,000 active; AID 602332, 2012; Potency, µM, for inactives: top-dose activation, most hits filed as activators; note: series mostly up to about 76 µM; % of control where 0% means no effect; nearly all actives have a fitted effect of over 35% in size
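Stably transfected U87-MG human glioma cells carrying a GRP78-based luminescent sensor were seeded at 1000 cells/well, pin-dosed with compounds and incubated 16 h. Luciferase reagent was then added, and end-point luminescence was read after 10 min at room temperature.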
Sfp inh: qHTS Assay for Inhibitors of Bacillus subtilis Sfp phosphopantetheinyl transferase (PPTase). 4'-phosphopantetheinyl transferase ffp (Bacillus subtilis), Q9F4F7. Biochemical Sfp PPTase activity, qHTS. Potency, µM, for inactives: largest response in the series, negative = inhibition, hits mostly inhibitors. 3.5% of 310,000 active. AID 1490, 2009;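 note: the enzyme is Sfp with the accession as filed and its product quenches rhodamine fluorescence; 0% = enzyme reaction without inhibitor and -100% = no enzyme wells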
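Step 1, compound plus 15 nM Sfp-PPTase, 15 min, room temperature. Step 2, add rhodamine-CoA (5 uM) and BHQ-2-YbbR (12.5 uM). Step 3, read 525/598 nm fluorescence at 0 and 30 min.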
VDR inh: Inhibitors of the vitamin D receptor (VDR): qHTS; VDR-SRC2-3 peptide fluorescence polarization, 2 h; Potency, µM, for the others: max response, negative = inhibition, usual class: inhibitors; 0.93% of 400,000 active; AID 504847, 2011; note: % is set by controls: 0 for no effect and ±100 for the full control effect
Target sequence (P11473 whole entry, looked up): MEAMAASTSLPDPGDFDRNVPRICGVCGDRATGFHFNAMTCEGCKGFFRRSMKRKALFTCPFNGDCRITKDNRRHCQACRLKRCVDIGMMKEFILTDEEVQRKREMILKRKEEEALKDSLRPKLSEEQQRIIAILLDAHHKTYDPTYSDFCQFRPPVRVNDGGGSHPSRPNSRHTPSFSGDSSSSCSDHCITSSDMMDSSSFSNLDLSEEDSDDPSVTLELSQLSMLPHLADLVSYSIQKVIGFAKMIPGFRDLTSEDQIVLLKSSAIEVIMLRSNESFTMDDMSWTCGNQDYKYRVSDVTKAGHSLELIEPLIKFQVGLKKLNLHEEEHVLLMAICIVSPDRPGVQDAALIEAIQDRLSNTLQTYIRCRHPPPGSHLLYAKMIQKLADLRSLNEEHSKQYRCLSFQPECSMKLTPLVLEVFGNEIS
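FP read-out; VDR + SRC2-3 coactivator peptide; 23 nl compound by pintool; 2 h RT incubation; reagents held at 4 deg C, protected from light.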
* marks the source's active call; other numbers are inactive results; ? = inconclusive; . = no result given; ! = a repeat was not active; [ ] = another dose, or the depositor's remark. Calls come from the whole dose curve; as a rule, active = well fitted curve in the direction sought with a large enough effect; inconclusive = small, poorly fitted or top-dose-only effect, or another doubt; inactive = no such curve, though single readings can be large; an effect the other way counts as inactive or inconclusive. Potency is the fitted concentration of half-maximal effect.

SMILES	12-LOX inh	G9a inh	Glioma ERSR ind	Sfp inh	VDR inh
O=c1cc(-c2ccncc2)oc2c(-c3ccccc3F)nccc12	-2.3%[176 µM]	.	.	.	.
CNc1ccccc1C(C)(C)c1cc(-c2cc(C)cc(C)c2)no1	-29.1%	6.7%[59 µM]	-4.5%	-16.1%	-21.8%
Cc1cccc(NC(=S)NCc2ccco2)n1	?	2µM*	-1.4%	-28.4%	-19.6%
COc1ccc(N2C(=O)CC(Sc3nccc(C)n3)C2=O)cc1 (centres undefined)	0.0%	-5.7%[59 µM]	-1.6%	-14.6%	6.7%
OC(c1cccc(C(F)(F)F)c1)c1nc(Nc2cccc(Cl)c2)n[nH]1 (centres undefined)	1.0%[176 µM]	.	.	.	.
CC(C)C1N=C(c2ccc3c(c2)OCO3)CC(c2ccccc2O)N1 (centres undefined)	-21.0%	?	?	?	79.4µM*
CCOc1ccc(Nc2nc(N)c(C(=O)c3ccc(OC)c(OC)c3)s2)cc1	-10.2%	.	.	.	.
Cc1nccn1C(C)C(=O)NCc1cccnc1N(C)Cc1ccccc1 (centres undefined)	-0.8%	.	.	.	.
CC/C(O)=C1\C(=O)CCCC1=NCCc1c(C)[nH]c2ccc(C)cc12	0.0%	-43.3%	-4.4%	7.0%	?
CN(C)CCOCCSc1ccc(Cl)cc1	?	26.0%[0.501 µM]	-0.4%	-14.9%	-4.6%
N#Cc1c(NCCCO)nc(-c2ccco2)c2c1CCCC2	?	3.16µM*	-3.3%	39.8µM*	-15.5%
Cc1cc(C)c(NC(=O)C2CC(=O)N(c3ccc4c(c3)OCCO4)C2)c(C)c1 (centres undefined)	-8.7%	-14.4%	-1.6%	11.9%	-14.4%
Nc1cc([N+](=O)[O-])ccc1Nc1ccccc1	?	39.8µM*	0.5%	16.7%	-1.8%
C[S+](=O)([O-])N1Cc2ccccc2CC2(CCN(CCc3ccccc3)C2)C1 (centres undefined)	5.6%[6.33 µM]	.	.	.	.
O=C(O)c1cc(C(=O)O)cc(N2C(=O)CSC2=S)c1	-4.4%	17.8µM*	-8.0%	-29.5%	-2.0%
Cc1ccc(Nc2nc(-c3ccccc3)c(CC(=O)O)s2)cc1	?	44.7µM*	6.8%	0.3%	9.2%
CCOC(=O)C1(C)/C(=N/Nc2cccc(Cl)c2)C(=O)C(=O)N1c1ccccc1 (centres undefined)	22.4µM*	?	-1.2%	6.4%	?
S=C(Nc1cccnc1)NC1CC2CCC1C2 (centres undefined)	-9.5%	.	3.4%	-0.6%	-3.8%
CCN1CCCc2cc(CN(CCN3CCOCC3)C(=S)Nc3ccc(OC)cc3)ccc21	0.7%	1.5%[59 µM]	-3.9%	21.4%	-18.0%
O=C(CCc1nc(CSc2n[nH]c(-c3ccc(Cl)cc3)n2)no1)Nc1ccc2ccccc2c1	-27.4%	.	.	.	.
COc1cc(/C=C/C(=O)c2ccc(Cl)s2)cc(OC)c1O	.	?	2.4%	?	56.2µM*
Cc1ccccc1OCc1nc(-c2ccccc2OCC(=O)N2CCC(C)CC2)no1	-6.6%	.	.	.	.
CCOc1ccccc1NC(=O)c1nc[nH]c1C(=O)Nc1ccccc1OCC	.	12.6µM*	-3.5%	-6.5%	12.2%
Cc1ccccc1NC(=O)c1c(NC(=O)C(F)(F)F)sc2c1CCCCC2	?	8.91µM*	-1.3%	.	?
O=[S+]1([O-])NCC2(CCN(CC3CCCCC3)C2)Nc2ccccc21 (centres undefined)	2.7%	.	.	.	.
SMILES	12-LOX inh	G9a inh	Glioma ERSR ind	Sfp inh	VDR inh
COC(=O)c1c(NC(=O)C2COc3ccccc3O2)sc2c1CCN(C(C)=O)C2 (centres undefined)	-18.8%	-49.7%[59 µM]	-1.6%	-28.0%	11.2%
CCOc1ccccc1NC(=O)c1csc(C)c1C	?	35.5µM*	1.1%	4.2%	16.5%
O=S(=O)(c1ccc(Br)cc1)c1nc(-c2ccco2)oc1NCCCn1ccnc1	-3.2%	44.7µM*	-2.6%	.	5.5%
CN(c1ccccc1)c1nc(N)c([N+](=O)[O-])c(Nc2ccccc2F)n1	4.3%	-4.4%[2.33 µM]	0.4%	4.2%	11.3%
CC(Cc1n[nH]c(=S)o1)c1ccccc1 (centres undefined)	?	8.91µM*	0.7%	-18.9%	-20.0%
CC(C)CCNC(=S)NCc1ccco1	31.6µM*	.	.	.	.
CC(=O)N(C1=C(N2CCOCC2)C(=O)c2ccccc2C1=O)c1ccc(C(=O)O)cc1	-17.6%	39.8µM*	-12.6%	-11.9%	-14.6%
COc1ccc2c(c1)C(n1ccc3ccccc31)C(=O)N2Cc1ccc(C(C)C)cc1 (centres undefined)	14.1µM*	.	.	.	.
CC(NC(=O)CC1C=CCC1)c1cccs1 (centres undefined)	-27.9%	.	.	.	.
Cn1nc(C(=O)Nc2cccc(S(=O)(=O)N3CCCCC3)c2)c2ccccc2c1=O	1.6%	39.8µM*	-1.2%	.	20.7%
Cc1nc2c(C(=O)NCc3ccc4c(c3)OCO4)c[nH]n2c(=O)c1Cl	?	7.2%[59 µM]	-4.2%	44.7µM*	-27.7%
CCCC(=O)NC(=S)Nc1ccc(NC(=O)c2cccs2)cc1	0.0%	11.2µM*	-6.0%	13.3%	6.7%
CCc1ccc(CN2CCN(S(=O)(=O)Cc3ccccc3)CC2)cc1	-23.4%	?	-1.9%	-15.4%	-6.4%
CCOc1cccc(C(=O)NC(=S)Nc2ccc(N3CCN(CC)CC3)cc2)c1	?	14.1µM*	0.3%	-6.0%	18.3%
COc1ccc(C2CC(=O)Oc3cc(C)c(Cl)cc32)cc1 (centres undefined)	?	68.7%	-3.7%	-16.4%	1.8%
CC1CCC[C@@]2(CCc3cc4c5c(c(=O)oc4cc3O2)CCC5)C1 (some centres undefined)	-1.4%	.	.	.	.
O=C(NNC(=S)NC(=O)c1cccc([N+](=O)[O-])c1)c1ccc(Br)cc1	39.8µM*	44.7µM*	-4.4%	-1.6%	8.9%
COc1cc(-c2nc3ccccc3s2)ccc1OC(C)C	-2.3%	.	.	.	.
O=C(CSc1nnc(-c2ccccc2)c(-c2ccccc2)n1)Nc1ncc(Cl)cc1Cl	-23.9%	14.1µM*	-4.7%	-26.0%	-1.1%
COc1ccc(S(=O)(=O)Nc2cc(C(=O)NCCCOC(C)C)ccc2N2CCOCC2)cc1	-0.8%	-37.9%	-4.4%	12.2%	-7.3%
O=C(NC(=S)NCc1ccc2c(c1)OCO2)c1ccccc1	15.8µM*	?	2.1%	-6.5%	1.0%
C[N+]1(CCC(=O)c2ccccc2)CCCCC1	?	2µM*	-5.5%	13.5%	-18.8%
COc1ccc(-c2cc3c(cn2)CN(Cc2ccccc2)CCN3)cc1OC	-7.1%[176 µM]	.	.	.	.
CCCCC(=O)Nc1ccc(NCc2ccc(C)s2)cc1	0.0%	50.1µM*	1.2%	4.6%	4.4%
CN(C)C(=O)CCc1c(-c2ccc(F)cc2)[nH]c2ccccc12	-8.8%	.	.	.	.
COCCn1c(C)cc(C(=O)COC(=O)c2cc3c(s2)CCC3)c1C	0.0%	44.7µM*	6.5%	2.1%	-0.3%
O=C(NCc1ccco1)c1ccc(S(=O)(=O)N2CCOCC2)cc1	0.0%	12.6µM*	-3.7%	20µM*	-7.6%
Cc1cc(C(F)(F)F)nn1Cc1n[nH]c(=S)n1-c1cccc(Cl)c1	?	25.1µM*	-4.4%	-7.5%	3.0%
